Measured values from PubChem BioAssay AID1347418 (Sanford-Burnham Center for Chemical Genomics, 2020).
“And” between values parts separate entries of the source, which are not always exact repeats. Equal values may be shown once. Among all 1,300 compounds or so, about 750 (58%) were called active. The list shows a part of the results. The source holds several records for some structures; these can differ, active in one and inactive in another.

Each compound was assayed against Sulfhydryl oxidase 1 (Homo sapiens) (UniProt O00391) (assay: inhibition of human sulfhydryl oxidase QSOX1 – biochemical, ROS-Glo H2O2 luminescence, HTS, primary screen (AID 1347418)). Details: recombinant QSOX1, ROS-Glo H2O2 luminescence, at 12.5 µM, stronger effect = higher value; active = any value above zero unless noted.
Sequence of Sulfhydryl oxidase 1 (Homo sapiens) (O00391 whole entry, looked up): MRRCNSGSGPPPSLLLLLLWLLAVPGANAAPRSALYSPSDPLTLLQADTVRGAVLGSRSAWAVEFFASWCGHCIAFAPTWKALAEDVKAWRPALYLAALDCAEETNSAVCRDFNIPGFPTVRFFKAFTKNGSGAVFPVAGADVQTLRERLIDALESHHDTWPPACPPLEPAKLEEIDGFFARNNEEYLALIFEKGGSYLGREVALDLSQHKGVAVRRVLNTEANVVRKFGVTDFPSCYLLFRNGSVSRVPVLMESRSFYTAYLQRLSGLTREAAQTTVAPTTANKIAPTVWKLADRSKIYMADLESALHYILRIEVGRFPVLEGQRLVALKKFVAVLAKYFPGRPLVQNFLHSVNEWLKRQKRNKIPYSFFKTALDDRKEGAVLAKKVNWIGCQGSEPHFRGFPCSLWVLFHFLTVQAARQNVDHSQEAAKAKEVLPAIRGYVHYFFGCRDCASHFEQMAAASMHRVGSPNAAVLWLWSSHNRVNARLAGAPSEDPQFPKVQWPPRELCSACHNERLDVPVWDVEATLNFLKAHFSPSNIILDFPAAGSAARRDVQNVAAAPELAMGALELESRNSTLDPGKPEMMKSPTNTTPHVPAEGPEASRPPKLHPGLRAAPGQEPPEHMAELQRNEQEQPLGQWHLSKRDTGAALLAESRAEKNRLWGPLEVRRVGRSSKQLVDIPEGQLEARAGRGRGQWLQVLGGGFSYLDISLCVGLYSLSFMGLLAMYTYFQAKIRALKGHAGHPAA

SMILES	inhibition
CO[C@H]1CC=C2CCN3CCC4=C(CC(=O)OC4)[C@]23C1	0.6% (active)
C=CCN1C[C@@H](C)N([C@H](c2ccc(C(=O)N(CC)CC)cc2)c2cccc(OC)c2)C[C@@H]1C	-4.2% (inactive)
CC(=O)[C@H]1CC[C@H]2[C@@H]3CC[C@H]4C[C@](C)(O)CC[C@]4(C)[C@H]3CC[C@]12C	0.1% [setting not given] (active)
NC(C(=O)O)c1cc(=O)[nH]o1 (stereo not drawn)	-2.4% (inactive)
Cc1cc([C@@H]2CCCN2C)on1	4.2% (active)
COc1ccc2[nH]cc(CCN)c2c1	-1.9% [setting not given] (inactive)
NC(=O)CI	-1.4% (inactive)
COc1cc(C(O)CN)ccc1O (stereo not drawn)	4.4% (active)
CCCN(CCC)[C@@H]1CCc2ccc(O)cc2C1	6.3% (active)
CC(C)(C)NCC(O)c1ccccc1Cl (stereo not drawn)	-0.6% (inactive)
OCc1cnc[nH]1	-0.7% (inactive)
CC1(C(=O)O)C2CCC(O2)C1(C)C(=O)O (stereo not drawn)	-3.3% (inactive)
Clc1ccc(N2CC3CCC(C2)N3)nn1	1.8% (active)
Cc1c(C(=O)c2cccc3ccccc23)c2cccc3c2n1[C@H](CN1CCOCC1)CO3	7.5% [setting not given] (active)
Cc1o[nH]c(=O)c1CC(N)C(=O)O (stereo not drawn)	4.2% (active)
CC(=O)c1c(O)c(C)c(O)c(Cc2c(O)c3c(c(C(=O)/C=C/c4ccccc4)c2O)OC(C)(C)C=C3)c1O	0.8% (active)
CCCN1CCC[C@H](c2cccc(O)c2)C1	0.7% (active)
N#CC(=Cc1ccc(O)c(O)c1)C(N)=S	26.9% (active)
O=C(O)Cc1cnc[nH]1	4.8% (active)
O=C(O)c1nn(Cc2ccc(Cl)cc2Cl)c2ccccc12	6.3% [setting not given] (active)
NC(=O)CN1CCCC1=O	2.9% [setting not given] (active)
CC(C)c1cccc(C(C)C)c1O	0.9% (active)
CNc1ccc2oc(C[C@H]3O[C@@]4(CC[C@H]3C)O[C@H]([C@H](C)C(=O)c3ccc[nH]3)[C@H](C)C[C@H]4C)nc2c1C(=O)O	14.2% [setting not given] (active)
CC(C)[C@H]1CN[C@H](C(=O)O)[C@H]1CC(=O)O	0.8% (active)

SMILES	inhibition
CC(=O)OCC1=C(C(=O)O)N2C(=O)[C@@H](NC(=O)CCC[C@@H](N)C(=O)O)[C@H]2SC1	-4.2% (inactive)
CCCN(CCC)CCc1ccc(O)c(O)c1	14.4% (active)
Cc1ccc(S(=O)(=O)N[C@@H](CCCCN)C(=O)CCl)cc1	2.5% (active)
O=c1[nH]oc2c1CCNC2	-7.3% (inactive)
NCCCP(=O)(O)O	6.4% (active)
CN1C(=O)CCS(=O)(=O)C1c1ccc(Cl)cc1 (stereo not drawn)	4.6% (active)
CCCN1CCO[C@@H]2c3cc(O)ccc3OC[C@H]21	4.3% (active)
N=C(N)c1ccc(CS(=O)(=O)F)cc1	-0.1% (inactive)
CC(=O)[C@H]1CC[C@H]2[C@@H]3CC[C@H]4C[C@H](O)CC[C@]4(C)[C@H]3C(=O)C[C@]12C	-0.2% [setting not given] (inactive)
NCc1cc(=O)[nH]o1	-4.8% (inactive)
CCC1(c2ccc(N)cc2)CCC(=O)NC1=O (stereo not drawn)	-0.8% [setting not given] (inactive)
CC1=NN=C(c2ccc(N)cc2)c2cc3c(cc2C1)OCO3	10.6% (active)
O=C(O)[C@@H]1CCN1	9.3% (active)
COc1ccc(C(=O)N2CCCC2=O)cc1	-3% [setting not given] (inactive)
c1ccc2sc(C3(N4CCCCC4)CCCCC3)cc2c1	0.2% (active)
CCCN(CCC)[C@@H]1CCc2cccc(O)c2C1	3.9% (active)
CC(=O)[C@H]1CCC2C3CC[C@H]4C[C@H](O)CC[C@]4(C)C3CC[C@@]21C (stereo partly drawn)	-2.4% [setting not given] (inactive)
CCCCc1ccc(C(=O)O)nc1	-1.9% (inactive)
COc1ccc(CNC(=O)/C=C/c2ccc3[nH]cc(CCN(C)C)c3c2)cc1	1.8% [setting not given] (active)
CC(C)=CCOc1c2occc2cc2ccc(=O)oc12	2.6% [setting not given] (active)
NC(Cc1ccc(N(CCCl)CCCl)cc1)C(=O)O (stereo not drawn)	32.1% (active)
c1ccc2cc(CC3=NCCN3)ccc2c1	-1.3% [setting not given] (inactive)
CN1CCC(c2c[nH]c3ccc(O)cc23)CC1	26.8% (active)
NC(Cc1cc(O)c(O)cc1O)C(=O)O (stereo not drawn)	12% (active)

SMILES	inhibition
COc1ccc2c(c1O)-c1cccc3c1[C@@H](C2)N(C)CC3	3.5% (active)
Oc1ccc2c3c1O[C@H]1c4oc5ccccc5c4C[C@@]4(O)C(C2)N(CC2CC2)CCC314 (stereo partly drawn)	1.7% [setting not given] (active)
C[C@H]1C2Cc3ccc(O)cc3C1(C)CCN2CC1CC1 (stereo partly drawn)	4.5% [setting not given] (active)
CCCN(CCC)C1Cc2cc(OC)c(OC)cc2C1	-0.2% (inactive)
Oc1ccc2c3c1O[C@H]1c4[nH]c5ccccc5c4C[C@@]4(O)C(C2)N(CC2CC2)CCC314 (stereo partly drawn)	8.5% [setting not given] (active)
C=C(C)[C@H]1Cc2c(ccc3c2O[C@@H]2COc4cc(OC)c(OC)cc4[C@@H]2C3=O)O1	8.2% [setting not given] (active)
NCCc1ccc(O)cc1	-0.2% [setting not given] (inactive)
Cn1cnc(CCN)c1	-4.6% (inactive)
NN=C(N)N	6.4% (active) and -1.5% (inactive)
N#CC(C#N)=Cc1ccc(O)c(O)c1	31.5% (active)
CN1CCc2cc(O)cc3c2[C@H]1Cc1ccc(O)c(O)c1-3	25.4% (active)
Nc1ccc(CCN2CCN(c3cccc(C(F)(F)F)c3)CC2)cc1	2.2% (active)
C[C@]12Cc3cn4c(nc3C=C1CCC1C2CC[C@@]2(C)[C@H]1CC[C@@]2(O)C#N)nc1ccccc14 (stereo partly drawn)	2.7% (active)
C=CCN1CC[C@]23CCCCC2[C@H]1Cc1ccc(O)cc13 (stereo partly drawn)	4.2% [setting not given] (active)
OC1CCCCC1N1CCC(c2ccccc2)CC1 (stereo not drawn)	-0.9% [setting not given] (inactive)
CC12CCC3C(CCC4=C(O)C(=O)CCC43C)C1CCC2=O (stereo not drawn)	0.2% [setting not given] (active)
S=C(NC1CCCCC1)N1CCC(c2cnc[nH]2)CC1	-1.7% (inactive)
O=[N+]([O-])c1ccc2nc(N3CCNCC3)ccc2c1	0.9% (active)
NC(=O)c1cc(N2CC2)c([N+](=O)[O-])cc1[N+](=O)[O-]	-2.6% (inactive)
C/C(O)=C(\C#N)C(=O)Nc1cc(Br)ccc1Br	-1.3% (inactive)
C=CCN(C1=NCCN1)c1c(Cl)cccc1Cl	-6.5% (inactive)
CC12NC(Cc3ccccc31)c1ccccc12 (stereo not drawn)	1.2% [setting not given] (active)
NC(=O)c1ccc(OCC(O)CN2CC=C(c3ccc(F)cc3)CC2)cc1 (stereo not drawn)	0.4% (active)
NC(=NCCC[C@H](N)C(=O)O)N[N+](=O)[O-]	-2.6% (inactive)

SMILES	inhibition
Oc1ccc2c3c1O[C@H]1c4[nH]c5c(c4C[C@@]4(O)[C@@H](C2)N(CC2CC2)CC[C@]314)C[C@@]1(O)[C@H]2Cc3ccc(O)c4c3[C@@]1(CCN2CC1CC1)[C@H]5O4	0.3% (active)
C=CCN1CC[C@]23c4c5ccc(O)c4O[C@H]2/C(=N/NC(=O)c2ccccc2)CC[C@@]3(O)[C@H]1C5	-0.4% [setting not given] (inactive)
CN1CC[C@@]2(C)c3cc(O)ccc3N(C)C12 (stereo partly drawn)	15.2% (active)
Cc1c2ccncc2c(C)c2c1[nH]c1ccccc12	29% [setting not given] (active)
CC(=O)NCCc1c[nH]c2ccccc12	12.2% [setting not given] (active)
Cn1c(CCCC(=O)O)nc2cc(N(CCCl)CCCl)ccc21	33.3% (active)
CCCN1CCc2cccc3c2[C@H]1Cc1ccc(O)c(O)c1-3	25.2% (active)
CP(=O)(O)C1=CCNCC1	0.8% (active)
N[C@@]1(C(=O)O)CC[C@@H](C(=O)O)C1	-1.7% (inactive)
CN1CCc2cccc(Cl)c2CC1	-4.5% (inactive)
O=C1C=CC(=O)C=C1	-2.3% (inactive)
NCCc1ccc(S(=O)(=O)F)cc1	5.8% (active)
CCCN(CCC)CCc1c[nH]c2ccc(C(N)=O)cc12	-6.3% [setting not given] (inactive)
O=P1(N(CCCl)CCCl)NCCCO1 (stereo not drawn)	4.8% (active)
O=C(O)c1cc[c]([Hg][Cl])cc1	-7.7% (inactive)
CCN1C[C@@]2(COC)C3[C@@H](OC)C4[C@@H]1C3([C@@H]1C[C@@]3(O)[C@H](OC(=O)c5ccccc5)[C@@H]1[C@]4(OC(C)=O)[C@@H](O)[C@@H]3OC)[C@H](OC)C[C@H]2O	2.6% (active)
NCC(CC(=O)O)c1ccc(Cl)cc1 (stereo not drawn)	1.1% [setting not given] (active)
NNC(N)=O	2% (active)
C[C@@H]1O[C@@H](O[C@H]2C[C@@H](O)[C@]3(CO)[C@@H]4C(CC[C@]3(O)C2)[C@@]2(O)CC[C@H](C3COC(=O)C3)[C@@]2(C)C[C@H]4O)[C@H](O)[C@H](O)[C@H]1O (stereo partly drawn)	-6.9% (inactive)
Ic1ccccc1CNC1C2CCN(CC2)C1C(c1ccccc1)c1ccccc1 (stereo not drawn)	-6.2% (inactive)
CN1C2CCC1CC(OC(c1ccccc1)c1ccccc1N)C2 (stereo not drawn)	1.1% (active)
